According to PubChem BioAssay AID624296 (National Center for Advancing Translational Sciences (NCATS), 2012):
The whole screen tested about 350,000 compounds, of which about 9,900 (2.8%) were called active. Inconclusive results (about 15%) are left out. The call rests on the fitted dose curve; in most records, active means well fitted activation curve with a large enough effect; inconclusive means small, poorly fitted or top-dose-only effect; inactive means no such curve, though single readings can be large or run the other way. Shown is part of a subset that was picked to be rich in actives. A call without a number means that no potency is given here.

Assay: A quantitative high throughput screen for small molecules that induce DNA re-replication in MCF 10a normal breast cells. Further: nearly all actives have a fitted effect of over 50% in size.
Settings: MCF 10A DNA re-replication, Hoechst nuclear intensity, 48 h; series mostly up to 46.1 µM
Potency means the concentration at half of the fitted maximal effect.

SMILES | Potency | activity, positive = re-replication
CN(CC(=O)O)C(=O)c1ccccc1 | inactive | 
CCn1nc(NC(=O)c2ccco2)c2cc3ccc(C)cc3nc21 | 8.91 µM (active) | 
COc1ccc(-c2nnc(-c3ccc4ccccc4c3)o2)cc1 | inactive | 
Cc1ccc(-n2c(SCC(=O)N3CCC(C(=O)O)CC3)nc3ccccc3c2=O)cc1C | inactive | 
CCC(C)C1(C2CCCC2)NC(=O)NC1=O (stereo not given) | inactive | 
COc1ccc(S(=O)(=O)N2CCCCCC2)cc1NC(=O)Cc1ccc(OC)c(OC)c1 | inactive | 
Cc1ccc(S(=O)(=O)N(C)c2ccc(OCC(=O)OCc3ccc(C#N)cc3)cc2)cc1 | inactive | 
Cc1cccc(NC(=S)N2CCC(c3nc4ccccc4s3)CC2)c1 | inactive | 
COc1cc(/C=C2/C(=O)NN(c3cccc(Cl)c3)C2=O)cc(Br)c1O | inactive | 
O=C(COC(=O)c1ccc(O)cc1O)c1ccc2c(c1)OCCO2 | inactive | 
O=C(Nc1ccncc1)c1cc(-c2ccccn2)nc2ccc(Br)cc12 | inactive | 
COc1ccccc1C(CNC(=O)c1ccc(C)c(S(=O)(=O)N2CCCCC2)c1)N(C)C (stereo not given) | inactive | 
CCCCN(C(=O)c1nn(C)c(=O)c2ccccc12)c1c(N)n(CCC)c(=O)[nH]c1=O | inactive | 
O=C(COC(=O)c1ccc(F)cc1)Nc1ccc2c(c1)OCO2 | inactive | 
O=C(Cc1cccc2ccccc12)Nc1ccc2oc(-c3ccccc3)nc2c1 | inactive | 
CN(C)C(=O)N=NC(=O)N(C)C | inactive | 
Cc1nn(-c2ncccn2)c2c1C(=O)CC(C)(C)C2Br (stereo not given) | inactive | 
C=CCn1c(=S)[nH]c2nc3c(cc2c1=O)COC(C)(C)C3 | inactive | 
O=C(Nc1ccccc1)c1nnsc1S(=O)(=O)c1ccc(Cl)cc1 | 13 µM (active) | 
COc1ccccc1NC(=O)COC(=O)COc1ccccc1F | inactive | 
COC(=O)c1c(NC(=O)CSc2nncs2)sc2c1CCCCC2 | 0.231 µM (active) | 
O=C(CSc1ccccc1)Nc1cc(Cl)ccc1Oc1ccccc1 | inactive | 
COc1ccccc1NC(=O)CSc1nc2sc3c(c2c(=O)n1-c1ccccc1)CCN(C)C3 | inactive | 
O=C(/C=C/c1ccc(Cl)c([N+](=O)[O-])c1)c1cccnc1 | 5.17 µM (active) | 
COc1cc2c(cc1CNC[C@H]1O[C@@H](n3cnc(C(N)=O)n3)[C@H](O)[C@@H]1O)OCO2 | inactive | 

SMILES | Potency | activity, positive = re-replication
O=[N+]([O-])c1ccc(COc2ccccc2CN2CCOCC2)cc1 | inactive | 
C/C(=N\NC(=O)Cc1ccc(Cl)cc1)c1ccccn1 | inactive | 
CC(NCC(=O)Nc1ccccc1C(=O)NC1CC1)c1ccccc1Cl (stereo not given) | inactive | 
O=C(CN1C(=O)c2ccccc2C1=O)NCc1ccc(C(=O)O)cc1 | inactive | 
CC(=O)Nc1ccc(C(=O)NNC(=O)CCCCC(=O)NNC(=O)c2ccc(NC(C)=O)cc2)cc1 | inactive | 
CCCNC(=S)NC1CC2CCCC(C1)N2CC(C)C (stereo not given) | 14.6 µM (active) | 
COc1ccc(N2CCN(C(C)=C3C(=O)c4ccccc4C3=O)CC2)cc1 | inactive | 
NC(N)=Nc1nc(-c2ccccc2)c2cc(Cl)ccc2n1 | inactive | 
COc1cc(OC)c(N2CC(C(=O)Nc3cc(Cl)ccc3N3CCOCC3)CC2=O)cc1Cl (stereo not given) | 18.4 µM (active) | 
CCOC(=O)c1sc(=NC(=O)c2ccc(Br)cc2)n(C)c1C | inactive | 
CC(=O)c1sc(NC(=O)CCN2C(=O)C3CC=CCC3C2=O)nc1-c1ccccc1 (stereo not given) | inactive | 
CC(=O)Nc1ccc(C(=O)N(C2=NC(C)CS2)c2ccc(Cl)cc2)cc1 (stereo not given) | 5.17 µM (active) | 
COC(=O)c1cc2c(N)c(C(=O)c3ccc(Cl)cc3)sc2nc1C(OC)OC | 20.6 µM (active) | 
Cc1cccc(NC(=O)/C(=C\c2ccco2)NC(=O)c2ccccc2)c1 | inactive | 
CC(=O)Nc1ccc(/C=N/Nc2ccc(C(=O)c3c(C)cc4ccccn34)cc2[N+](=O)[O-])cc1 | inactive | 
CC(C)Cn1cnc2c(SCc3ccc(Cl)cc3)nc(N)nc21 | inactive | 
CC1(C)CC(=O)C=C(c2ccc3ncccc3c2)C1 | inactive | 
OC(c1nc2ccccc2[nH]1)C(O)C(O)C(O)c1nc2ccccc2[nH]1 (stereo not given) | inactive | 
CC(C)(C)OC(=O)c1c(N)n(CCCN2CCCC2=O)c2nc3ccccc3nc12 | inactive | 
C[C@H](CO)N1C[C@H](C)[C@@H](CN(C)S(=O)(=O)c2ccc(F)cc2)Oc2ccc(NC(=O)CCC(F)(F)F)cc2C1=O | inactive | 
CCC1(C)Cc2c(sc3nc(SC)nc(N)c23)CO1 (stereo not given) | inactive | 
Cc1cccc(NC(=O)/C=C/c2ccc3c(c2)OCO3)n1 | inactive | 
CCCCCCCCCCOC(=O)Cn1c(COc2ccc(C)cc2)[n+](C)c2ccccc21 | 23.1 µM (active) | 
Cc1cc(NC(=O)COc2ccc(Cl)cc2Cl)n(CCC#N)n1 | inactive | 
CC(C)CN1CC(C)C(=O)N(c2ccccc2)C1=S (stereo not given) | inactive | 

SMILES | Potency | activity, positive = re-replication
CCSc1nsc(NC(=O)Nc2ccccc2OC)n1 | inactive | 
CC1CCCCC1NC(=O)/C(C#N)=C/C=C/c1ccccc1[N+](=O)[O-] (stereo not given) | 2.91 µM (active) | 
COC(=O)C1=CO[C@@H](O[C@@H]2O[C@H](CO)[C@@H](O)[C@H](O)[C@H]2O)C2C1C[C@H](O)[C@@H]2C (stereo not given in full) | inactive | 
C=CCNC(=O)c1cc2nc(C3CC3)cc(C(F)F)n2n1 | inactive | 
O=C(N/N=C/c1ccccn1)c1cccnc1 | inactive | 
COc1ccc(-c2cc(C(=O)N(C)Cc3ccccc3)c3ccccc3n2)cc1 | 3.66 µM (active) | 
CCC1=C(C(=O)OC)C(c2cc(OC)ccc2OC)C(C#N)=C(N)O1 (stereo not given) | inactive | 
COc1ccc(CCNC(=O)COC(=O)C2CC2C)cc1 (stereo not given) | inactive | 
CCCc1nc(SCC(=O)N2CCCC2)c2c(=O)n(C)c(=O)n(C)c2n1 | inactive | 
O=C(Nc1cccnc1)c1ccc(Cl)cc1[N+](=O)[O-] | inactive | 
COc1ccc(-c2cc(-c3ccc(N)cc3)nc(N)c2C#N)cc1OC | 23.1 µM (active) | 
Cc1ccc(NC(=O)c2cc3ccccc3o2)cc1 | inactive | 
COc1ccc(/C=C/C(=O)N2CCCC2)cc1OC | inactive | 
COc1ccc(-c2sc3ccc(OC)cc3c2C#Cc2ccccn2)cc1 | 18.4 µM (active) | 
CCN(CC(=O)Nc1c(F)cccc1F)C(=O)c1ccc(-c2ccc(C(C)=O)cc2)o1 | inactive | 
CC1CC(C)CN(CC(=O)N2c3ccccc3CCc3ccccc32)C1 (stereo not given) | inactive | 
O=C(CN1C(=O)NC2(CCOc3ccccc32)C1=O)NCc1ccc(F)cc1 (stereo not given) | inactive | 
Cc1ccc(-n2c(SCC(=O)NCCC3=CCCCC3)nc3n[nH]c(C)c3c2=N)cc1Cl | 16.4 µM (active) | 
CN1CCN(S(=O)(=O)c2ccc(N3CCN(c4ccccc4O)CC3)c([N+](=O)[O-])c2)CC1 | inactive | 
CC1CCN(c2ccc(C(=O)NCc3ccc4c(c3)OCO4)cc2[N+](=O)[O-])CC1 | inactive | 
Cc1cccc(N=C2NC(=O)/C(=C/c3cn(C)c4ccccc34)S2)c1 | 10.3 µM (active) | 
Cc1ccc(S(=O)(=O)N2C3C=CC(C3)C2C(=O)O)cc1 (stereo not given) | inactive | 
CC(C)(C)c1ccc(C(=O)NCCn2c(N)c(C#N)c3nc4ccccc4nc32)cc1 | 7.31 µM (active) | 
O=C(O)C1C2C=CC(O2)C1C(=O)Nc1ccccn1 (stereo not given) | inactive | 
COc1cc(/C=N/O)ccc1OCc1ccc([N+](=O)[O-])cc1 | inactive | 

SMILES | Potency | activity, positive = re-replication
O=C(COC(=O)COc1cc(Cl)c(Cl)cc1Cl)NC1CC1 | inactive | 
O=C(O)c1cccc(S(=O)(=O)N2CC=C(c3ccccc3)CC2)c1 | inactive | 
CC(C)c1cc(NCc2ccccn2)n2c(nc3ccccc32)c1C#N | inactive | 
O=C1C=C(c2ccc(Cl)cc2)C(=O)N1Nc1ccccc1 | 5.8 µM (active) | 
Cc1ccc(S(=O)(=O)NCCNC(C)c2ccc(Br)cc2)cc1 (stereo not given) | inactive | 
CCN(CC)C(=O)c1sc2nc(-c3ccccc3)ccc2c1N | 23.1 µM (active) | 
CCOC(=O)c1sc(NC(=O)CSc2ncccn2)c(C#N)c1C | 14.6 µM (active) | 
Fc1ccc2cnc(-c3ccccc3)cc2c1 | inactive | 
Cc1nc2ccccc2c(=O)n1Cc1ccc([N+](=O)[O-])cc1 | inactive | 
COC(=O)Cc1ccc(OC(=O)C2CCN(S(=O)(=O)c3ccc(OC)c(OC)c3)CC2)cc1 | inactive | 
COc1cc(/C=N\Nc2nc(-c3cccs3)c(NC(C)=O)s2)ccc1O | inactive | 
COc1ccccc1N1CCN(CC(=O)Nc2ccnn2C2CCCC2)CC1 | inactive | 
O=C(CN1C(=O)COc2ccccc21)NCCN1CCc2ccccc2C1 | inactive | 
CSc1c(SCc2ccccc2)cnn(Cc2ccccc2)c1=O | 18.4 µM (active) | 
CC1Cc2ccccc2N1S(=O)(=O)c1cccc(C(=O)OCC(=O)N2CCOCC2)c1 (stereo not given) | inactive | 
CC(=O)Nc1ccc(S(=O)(=O)NCC(=O)OCC(=O)c2ccc[nH]2)cc1 | inactive | 
Cc1cc(C)cc(OCc2nnc(SCC(=O)Nc3ccccc3)o2)c1 |  | -182% [at 0.0737 µM] (inactive)
O=C(Nc1ccn(CCCNCc2ccc3[nH]ccc3c2)c(=O)n1)OCc1ccccc1 | inactive | 
O=C(N/N=C/c1ccc([N+](=O)[O-])cc1)c1c[nH]c2ccccc12 | inactive | 
CCOC(=O)C1=CN(Cc2ccc(Br)cc2)S(=O)(=O)NC1C (stereo not given) | inactive | 
O=C(CSc1nc2ccccc2c(=O)n1-c1ccccc1F)N1CCOCC1 | inactive | 
Cc1ccc(CCNC(=O)c2ccc3nc4ccccc4c(=O)n3c2)cc1 | inactive | 
CCOc1cc(NC(=O)c2ccccn2)c(OCC)cc1NC(=O)c1ccc(OC)cc1 | 3.26 µM (active) | 
c1ccc2cc3c(NCCN4CCOCC4)ccnc3cc2c1 | 4.61 µM (active) | 
CN(Cc1ccc(F)cc1)C(=O)CN1C(=O)c2ccccc2S1(=O)=O | inactive | 
